Screening data (PubChem)
In the library only some 3.1% were active in any assay of this set; here they are far more common.
RGS12 GoLoco inh – qHTS Assay for Inhibitors of RGS12 GoLoco Motif Activity (Red Fluorophore); Guanine nucleotide-binding protein G(i) subunit alpha-1 (Homo sapiens), P63096; Gai1:RGS12 GoLoco peptide FP, rhodamine, 10 min; Potency, µM (titrated, usually from 61.6 µM), without a hit: at the top dose activity, negative = inhibition, most hits filed as inhibitors; 230,000 compounds, 0.44% hits; AID 880, 2007; active means well fitted inhibition curve with a large enough effect, not every such curve was filed as active; inactive means no such curve, though single readings can be large or run the other way; further: nearly all actives have a fitted effect of over 30% in size
Target sequence (P63096 whole entry, looked up): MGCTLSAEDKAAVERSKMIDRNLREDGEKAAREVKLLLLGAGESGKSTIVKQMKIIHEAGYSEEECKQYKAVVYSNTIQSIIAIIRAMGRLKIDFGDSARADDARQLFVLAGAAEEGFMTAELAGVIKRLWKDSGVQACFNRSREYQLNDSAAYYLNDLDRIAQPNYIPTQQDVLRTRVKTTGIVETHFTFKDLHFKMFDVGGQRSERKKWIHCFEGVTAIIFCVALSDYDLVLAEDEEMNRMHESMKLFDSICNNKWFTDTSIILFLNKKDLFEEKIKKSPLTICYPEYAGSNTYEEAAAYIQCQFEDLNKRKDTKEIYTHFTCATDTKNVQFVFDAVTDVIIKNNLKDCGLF
Tau fibril ThT – qHTS for Inhibitors of Tau Fibril Formation, Thioflavin T Binding | Microtubule-associated protein tau (Homo sapiens), P10636 | recombinant tau K18 P301L, heparin-induced fibrillization, ThT fluorescence | Potency, µM (titrated, usually from 57.4 µM), for inactives: at the top dose activity, negative = inhibition, hits mostly inhibitors | 270,000 compounds, 2.1% hits | AID 1460, 2008; further: nearly all actives have a fitted effect of over 55% in size
Target sequence (P10636 561-689 P618L limits assumed): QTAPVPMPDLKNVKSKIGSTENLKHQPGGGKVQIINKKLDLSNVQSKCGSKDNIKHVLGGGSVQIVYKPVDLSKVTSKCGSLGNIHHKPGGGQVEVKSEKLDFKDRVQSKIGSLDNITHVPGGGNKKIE
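Recombinant human tau K18 fragment […] carrying P301L, 15 uM unlabeled plus 0.24 uM Alexa 594-labeled, was fibrillized with 20 uM heparin in 100 mM sodium acetate pH 7 for 6 hr at 37 C; 30 uM ThT fluorescence read after 1 hr.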
Tau fluor cs – Counterscreen qHTS for Inhibitors of Tau Fibril Formation, Fluorescence Polarization; AID 1463, 2008; Potency, µM (series often up to 57.7 µM), inactives show at the top dose activity change, negative = decrease; tau K18 P301L (four-repeat tau fragment) Alexa594 fluorescence, heparin fibrillization; 280,000 compounds, 0.93% hits; further: nearly all actives have a fitted effect of over 55% in size
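Human K18 P301L tau (15 uM unlabeled plus 0.24 uM Alexa 594-labeled, final) in 100 mM sodium acetate pH 7 was mixed with compound and 20 uM heparin and incubated 6 hr at 37 C.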
TR SRC2 fluor cs – Total Fluorescence Counterscreen for Inhibitors of the Interaction of Thyroid Hormone Receptor and Steroid Receptor Coregulator 2 | TRb/SRC2 Texas Red total fluorescence interference | Potency, µM (series often up to 106 µM), for inactives: top-dose fluorescence change, negative = quenching | 280,000 compounds, 0.29% hits; active means well fitted curve in either direction with a large enough effect; inconclusive means small, poorly fitted or top-dose-only effect
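Flags fluorescent or light-absorbing compounds by total fluorescence, S + 2P, at 555 nm excitation and 632 nm emission. Mixture: 20 nM Texas Red SRC2 peptide, 0.6 uM human TRb LBD, 1 uM T3, 5% DMSO; compound exposure 5 h at ambient temperature.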
Tau FP inhib – qHTS for Inhibitors of Tau Fibril Formation, Fluorescence Polarization; AID 1468, 2008; Potency, µM (doses to about 57.7 µM), for the others: top-dose activity, negative = inhibition, hits mostly inhibitors; K18 P301L tau heparin fibrillization, Alexa594 FP, 6 h; Microtubule-associated protein tau (Homo sapiens), P10636; 280,000 compounds, 0.39% hits; further: nearly all actives have a fitted effect of over 55% in size
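Read-out: fluorescence polarization of Alexa 594-labeled tau (0.24 uM), 555 nm excitation, 632 nm emission. Mixtures held 15 uM unlabeled K18 P301L, compound and 20 uM heparin, pH 7 acetate buffer, incubated 6 hr at 37 C.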
TRb-SRC2 inh – qHTS for Inhibitors of the Interaction of Thyroid Hormone Receptor and Steroid Receptor Coregulator 2. Thyroid hormone receptor beta (Homo sapiens), P10828. Potency, µM (titrated, usually from 106 µM), for inactives: at the highest dose activity change, negative = inhibition, usual class: inhibitors. AID 1469, 2008. 280,000 compounds, 0.065% hits. TRbeta-SRC2 peptide binding, fluorescence polarization; receptor liganded with 1 µM T3;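 further: plate controls were bound peptide for no effect and peptide without receptor for full effect; nearly all actives have a fitted effect of over 50% in size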
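Each compound concentration gave % activity, normalized to unbound and bound Texas Red SRC2 controls, from polarization read after 5 hr ambient incubation with T3-loaded human TRb LBD.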
Active calls of the source: *; ? = inconclusive; . = no result given; ! = a repeat was not active; [ ] = another dose, or the depositor's remark. Unless noted, the call rests on the fitted dose curve; in most records, active means well fitted curve in the direction sought with a large enough effect; inconclusive means small, poorly fitted or top-dose-only effect, or another doubt; inactive means no such curve, though single readings can be large; an effect the other way counts as inactive or inconclusive. Unless noted, on the % scale 0 is the no-effect control and ±100 the full control effect; potency means the concentration at half of the fitted maximal effect.

SMILES | RGS12 GoLoco inh | Tau fibril ThT | Tau fluor cs | TR SRC2 fluor cs | Tau FP inhib | TRb-SRC2 inh
COc1ccc2c(c1)CCc1cc(C(=O)N3CCN(c4ccc(N5CCOCC5)nn4)CC3)sc1-2 | -6% | 8.9µM* | -24% | -4% | ? | -5%
Cc1ccc(/C=C/C(=O)NCc2cccs2)o1 | 1% | ? | -10% | -2% | ? | 0%
Cc1ccc(N2C(=O)[C@@H]3[C@H](C2=O)C2c4ccccc4C=CN2[C@@H]3C(=O)c2ccco2)c(C)c1 (some centres undefined) | 122% | 25µM* | -27% | 3% | ? | ?
CC(C)(O)/C=C1/Oc2ccccc2C1N1CCCCC1 (centres undefined) | 8% | ? | -10% | -3% | 3% | -15%
CCN(CC)c1ccc(/C=N/NC(=O)c2c[nH]c3ccccc23)cc1 | 1% | 5µM* | 13µM*[quencher] | -2% | 7% | 8%
CNC(=O)c1ccc(-c2sc3nc(N4CCOCC4)c4c(c3c2N)CCCC4)o1 | . | 16µM* | 14µM*[quencher] | -8% | 20% | -20%
COc1ccc(-c2csc(Nc3ccc(S(=O)(=O)Nc4cc(OC)nc(OC)n4)cc3)n2)cc1 | -7% | 16µM* | 11µM*[quencher] | -4% | 3% | -2%
CN1CC(=O)Nc2ccc(F)cc2C1=O | -6% | 3% | 6% | 1% | 0% | 1%
CCC(=O)NCCc1c[nH]c2ccccc12 | 8% | -6% | -3% | 0% | -4% | -2%
CCOc1ccccc1NC(=O)c1c(NCc2sccc2C)sc2c1CCC(C)C2 (centres undefined) | . | -13% | -11% | 0.14µM*[quencher] | 8% | ?
CN(C)c1ccc(/C=N\NC(=S)SCN2C(=O)C3CCC(C)(C2=O)C3(C)C)cc1 (centres undefined) | 20% | 8.9µM* | 13µM*[quencher] | -3% | 7% | 9%
CCOC(=O)c1ccc(NC(=O)CN2C(=O)c3cccnc3Oc3ccc(Cl)cc32)cc1 | . | ? | -29% | -29% | -5% | -1%
CC(=O)c1cccc(NC(=O)C(OC(=O)c2ccccc2NS(=O)(=O)c2cccs2)c2ccccc2)c1 (centres undefined) | -2% | 13% | ? | 0% | 18µM* | -7%
CCOc1ccc(NC2SC(=O)N(Cc3ccccc3)C2=O)cc1 (centres undefined) | . | ? | ? | ? | 15% | -6%
O=C(Nc1ccc(Cl)cc1)Nc1nc(-c2ccccc2O)cs1 | -4% | 4% | 3.5µM*[quencher] | -1% | ? | 11%
CCOc1ccc(CC(=O)NCCc2csc(-c3ccc(Cl)cc3)n2)cc1 | . | -8% | -3% | -16% | 0% | 3%
Cc1nc2cnc(Nc3ccccc3)nc2n(C2CC2)c1=O | 20% | . | . | . | . | .
CCOC(=O)CSc1ncccn1 | -2% | -5% | -3% | -1% | -7% | -4%
CCCC(Oc1ccc(Br)cc1)c1nc2c3cc(OC)c(OC)cc3nc(=S)n2[nH]1 (centres undefined) | 4% | -6% | 16µM*[quencher] | -3% | ? | 0%
Cc1ccc(/C=C2\SC(=S)N(C3CCS(=O)(=O)C3)C2=O)o1 (centres undefined) | 100% | ? | -8% | 0% | 2% | 0%
O=C(Cn1c(=O)nc(-c2ccccc2)c2ccccc21)NCCc1ccccc1 | . | -2% | -1% | -1% | 0% | -4%
COc1ccc(-c2[nH]c(-c3ccc(Cl)cc3)nc2SCC(=O)NCC2CCCO2)cc1 (centres undefined) | . | ? | 13µM*[quencher] | -4% | 9% | -4%
CC(/C=N/NC(=O)Cn1cnc2c1c(=O)n(C)c(=O)n2C)=C\c1ccco1 | -6% | ? | -9% | 0% | 4% | -1%
CCN(CC)S(=O)(=O)c1ccc(N=Nc2c(C)[nH]n(C(N)=S)c2=O)cc1 | 1% | ? | -17% | -2% | 1% | -15%
CNC(=O)c1ccccc1 | 2% | . | . | -1% | . | 3%
SMILES | RGS12 GoLoco inh | Tau fibril ThT | Tau fluor cs | TR SRC2 fluor cs | Tau FP inhib | TRb-SRC2 inh
COC(=O)CCC(=O)OC1(C)C(=O)C2=CN(CCN3CCOCC3)C(c3ccc(OC)cc3)=CC2=C(Br)C1=O (centres undefined) | 11%[14.2 µM] | 7.1µM*! | -2%[11.6 µM] | -5%[11.2 µM] | ? | 3%[11.2 µM]
COc1cccc2c1C(=O)c1c(O)c3c(c(O)c1C2=O)C[C@](O)(C(=O)CO)C[C@H]3O[C@@H]1C[C@H](N)[C@H](O)[C@H](C)O1 | 2.2µM* | . | . | 16µM*[fluorescent] | . | 14µM*
CC(C)C1CCC(C(=O)NC(Cc2ccccc2)C(=O)O)CC1 (centres undefined) | 20µM* | -15% | -5% | -1% | -4% | 1%
CSc1cccc(Nc2cc(C(=O)NCCc3ccc(Cl)cc3)c3ccccc3n2)c1 | . | -11% | 3.5µM*[quencher] | 1% | ? | 1%
Cc1oc(C)c2c(=O)ccc3c(c12)OC(N)=C(C#N)C3c1ccccc1Cl (centres undefined) | 88% | 20µM* | ? | 13% | ? | -7%
CCOC(=O)Nc1ccc(NCc2ccc(F)cc2)nc1N | -19% | 18µM* | ? | 10% | ? | -29%
CCCCC/C=C\C[C@H](O)/C=C/c1cccc(C[C@H](O)CCCCO)n1 | 27% | ? | -9% | 4% | 5% | -6%
O=C1/C(=N\S(=O)(=O)c2cccs2)C([n+]2ccccc2)=C([O-])c2ccccc21 | 8% | ? | ? | -1% | ? | 1%
COc1ccc(-c2nc(SCC(=O)NC3CCCC3)c(-c3ccccc3)[nH]2)cc1OC | . | ? | 14µM*[quencher] | -4% | ? | -3%
Cc1ccc(N2C(=O)c3cccc4cccc(c34)C2=O)cc1 | -3% | -5% | -13% | -1% | 3% | 6%
N#C[C@H]1CN[C@H](N)N[C@@H]1N | 2%[14.2 µM] | . | . | . | . | .
CCOc1cc(C(=O)NC)cc(OCC)c1OCC | -5% | 6% | 4% | 2% | 2% | -5%
O=C1/C(=C/c2ccc(F)cc2)SC(=S)N1Nc1ncc(C(F)(F)F)cc1Cl | -4% | ? | -26% | -4% | -14% | 2%
Cc1cc(O)c(-c2cc(O)c(C)cc2O)cc1O | 0.32µM*! | 7.9µM* | ? | -3% | 14µM* | 2%
CCOc1ccccc1CNC(=O)C1CCN(c2nn3cc(-c4ccc(F)cc4)nc3s2)CC1 | . | ? | 10% | ? | 3% | -8%
Cc1cccc(-n2c(C)cc(C=C3C(=O)c4ccccc4C3=O)c2C)c1 | -13% | ? | -29% | -1% | -2% | 14%
CCN(CC)CCCN(C(C)=O)c1nc(-c2cc(OC)ccc2OC)cs1 | -1% | -5% | -4% | -1% | 2% | 3%
Cc1cnc(C(=O)Nc2cc(S(=O)(=O)N3CCOCC3)ccc2N2CCN(C)CC2)cn1 | -17% | ? | -14% | -1% | 1% | 0%
